Measurements: PubChem BioAssay AID624330 (Southern Research Specialized Biocontainment Screening …, 2012)
In all, about 340,000 compounds went through this assay and about 2,100 (0.62%) were called active.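 Rule for the calls: active = first-screen hits whose inhibition reached a set limit at any dose in the follow-up dose series; inconclusive = inhibition above the set first-screen limit but never retested; inactive = the rest.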 These entries were drawn from the full list. Potency and affinity values are given separately.

Target: Rac GTPase-activating protein 1 (Homo sapiens) (UniProt Q9H0H5)
Sequence (Q9H0H5 whole entry, looked up): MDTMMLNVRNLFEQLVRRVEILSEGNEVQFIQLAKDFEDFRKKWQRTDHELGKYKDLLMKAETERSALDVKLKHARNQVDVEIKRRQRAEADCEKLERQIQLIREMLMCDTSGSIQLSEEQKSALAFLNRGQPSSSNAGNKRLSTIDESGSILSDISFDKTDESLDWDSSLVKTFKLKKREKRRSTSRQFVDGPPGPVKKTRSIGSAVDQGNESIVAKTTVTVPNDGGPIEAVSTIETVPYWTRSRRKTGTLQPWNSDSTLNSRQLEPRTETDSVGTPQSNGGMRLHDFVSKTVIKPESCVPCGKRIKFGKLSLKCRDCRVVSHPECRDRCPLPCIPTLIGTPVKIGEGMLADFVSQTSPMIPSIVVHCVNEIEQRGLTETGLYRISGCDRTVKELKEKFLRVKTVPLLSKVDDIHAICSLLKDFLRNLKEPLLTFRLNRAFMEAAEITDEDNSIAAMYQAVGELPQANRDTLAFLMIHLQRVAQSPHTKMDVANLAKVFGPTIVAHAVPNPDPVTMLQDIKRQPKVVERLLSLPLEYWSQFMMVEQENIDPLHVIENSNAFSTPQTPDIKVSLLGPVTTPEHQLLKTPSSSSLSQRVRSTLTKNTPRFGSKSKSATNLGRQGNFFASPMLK
Experiment: MgcRacGAP GTPase-activating activity inhibitors, confirmation, biochemical, ADP Hunter fluorescence, primary and confirmatory (AID 624330);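 note: fluorescence reports GDP produced by GAP-driven GTP hydrolysis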
Conditions: MgcRacGAP-stimulated Rac1 GTP hydrolysis, at 30 µM, stronger effect = higher value, GST-tagged Rac1 F28L mutant substrate

inhibition, inactive:
COc1ccc(-c2csc(N(CCCN(C)C)C(=O)c3cc(OC)c(OC)c(OC)c3)n2)cc1 4.15%, CC(C)(C)C(=O)N1CCN(c2ccc([N+](=O)[O-])cc2Cl)CC1 5.07%, O=[N+]([O-])c1ccc(N2CCN(c3ccccc3O)CC2)c(Cl)c1 -5.04%, Nc1ccc2c(c1)Cc1cc([N+](=O)[O-])ccc1-2 14.4%, O=[N+]([O-])c1ccc2c(c1)Cc1cc(F)ccc1-2 -1.78%, Brc1ccc(-c2noc(C3CCCCC3)n2)cc1 11.8%, Cc1cc(C)n(-c2cccc(Cl)c2C#N)n1 7.18%, CCOC(=O)c1c(C)c(C(=O)Nc2ccc(F)cc2)c(C)n1C 1.27%, CCOC(=O)c1sc(C)c2c1NC1(CCCCCC1)NC2=O 1.2%, COc1ccc(/C=N/NC(=O)c2cccnc2)cc1O 28.2%, COc1cc(/C=N/NC(=O)c2cnccn2)cc(OC)c1OC 3.55%, COc1cccc(/C=N/NC(=O)c2cnccn2)c1 8.84%, COc1cc(OC)c(OC)cc1/C=N/NC(=O)c1cnccn1 9.21%, CSc1ccccc1NC(=O)CN1CCN(c2ccccn2)CC1 6.87%, COc1ccccc1/C=N/Nc1cc(C)nc2ccc(C)cc12 14.4%, COc1ccc2nc(C)cc(N/N=C/c3ccc(F)cc3)c2c1 13.3%, COc1ccc2nc(C)cc(N/N=C/c3ccccc3)c2c1 19.7%, Cc1ccc2nc(C)cc(N/N=C/c3ccccc3O)c2c1 9.12%, COc1ccc(OC)c(S(=O)(=O)N2CCC3(CC2)CC(=O)c2ccccc2O3)c1 8.64%, O=C(Nc1ccc(C(=O)O)cc1)/C(=C\c1ccc2c(c1)OCO2)NC(=O)c1ccccc1 -1.61%, O=C(COC(=O)c1ccc([N+](=O)[O-])o1)Nc1ccc(N2CCOCC2)cc1 10.6%, O=C(O)c1ccc(N(c2ccccc2)c2ccccc2)cc1 6.47%, C/C(=N\N(c1ccccc1)c1ccccc1)c1ccc(N)cc1 18.1%, O=C(CSc1nc2ccc(NC(=O)CSc3nnnn3-c3ccccc3)cc2s1)Nc1ccccc1 2.46%, CN(C)c1ccc(C(=O)N2CCCC2)cc1 3.64%, CN(C)c1ccc(C(=O)NN2C(=O)c3ccccc3C2=O)cc1 8.64%, C[C@@H]1CN([C@@H](C)CO)C(=O)c2cc(Br)cnc2O[C@H]1CN(C)C(=O)c1ccc2c(c1)OCO2 13.5%, Cc1cccc(NC(=O)CCCN=C2NS(=O)(=O)c3ccccc32)c1C -1.68%, CN(C)c1ccc(C=Nc2ccccc2)cc1 0.89%, CCN(CC)c1ccc(C=N/C(C#N)=C(\N)C#N)cc1 6.79%, Cc1ccc(N=Cc2ccc(N(C)C)cc2)cc1 3.33%, CCN(CC)c1ccc(/C=N/NC(=O)C(O)c2ccccc2)cc1 (centres undefined) 9.04%, CN(c1ccccc1)c1ccc(/C=N/NC(=O)CC#N)cc1 10.3%, CCN(CC)c1ccc(/C=N/NC(=O)CC(C)C)cc1 5.15%, NC(=S)N/N=C/c1ccccc1 11.7%, CCOc1ccc(/C=N/O)cc1 5.7%, Cc1ccc(SCC(=O)n2nc(C)cc2C)cc1 3.7%, CSc1nc(NS(=O)(=O)c2ccc(F)cc2F)nn1C 6.35%, Cc1ccc(S(=O)(=O)N2CCN(C(=O)Cn3nc(C)c([N+](=O)[O-])c3C)CC2)cc1 6.68%, CC(C)Cn1c(N)c(C(=O)COC(=O)COc2cccc(C(F)(F)F)c2)c(=O)n(C)c1=O 6.32%, COC1CC(C)NC(=S)N1 (centres undefined) 12.9%, O=C(Cn1nnc2ccccc21)N/N=C/c1ccco1 10.9%, COc1ccc(NC(=O)c2ccc3c(c2)C(=O)N(CC2CCCO2)C3=O)cc1O (centres undefined) 0.29%, O=C(CSc1nnc(-c2ccco2)n1Cc1ccccc1)NCc1ccccc1 5.14%, O=C(CSc1nnc(-c2ccco2)n1Cc1ccccc1)c1ccccc1 13.1%, O=C(NN=Cc1ccc2c(c1)CCC2)c1ccccc1[N+](=O)[O-] 6.28%, Cc1cc(C)nc(N2N=C(CSc3ccc(Cl)cc3)CC2=O)n1 3.87%, COc1cccc(C(=O)NNC(=O)Cc2csc(N)n2)c1 10.7%, CCn1c(SCC(=O)c2[nH]c(C)c(C(C)=O)c2C)nnc1-c1ccccc1 11.9%, COc1ccc2cc(CN(C)C(=O)CN3C(=O)NC4(CCCC4)C3=O)ccc2c1 20.2%, CCCNC(=S)Nc1cc2oc3ccccc3c2cc1OC 7.43%, COc1ccccc1CC(=O)Nc1cc2oc3ccccc3c2cc1OC 1.63%, COc1cc2c(cc1NC(=O)CCC(=O)O)oc1ccccc12 17.1%, CNC(=S)Nc1cc2oc3ccccc3c2cc1OC 13.3%, NS(=O)(=O)c1ccc(CCNC(=O)c2ccc(Cl)nc2)cc1 4.85%, COC(=O)C[C@@H]1C[C@@H]2c3cc(NC(=O)NC4CCCCC4)ccc3O[C@@H]2[C@H](CO)O1 0.31%, CC(=O)c1ccc(N2CCN(C(=O)c3ccc(-c4ccccc4)cc3)CC2)cc1 6.62%, CN1c2cccc3cccc(c23)N(C)C1(C)C 17.8%, CN1c2cccc3cccc(c23)N(C)C1c1cccs1 29.9%, Cc1[nH]c2ccc(-c3n[nH]c(=S)n3Cc3ccccc3)cc2c1C 10.2%, c1ccc(-c2csc(NNC3=NCCCCC3)n2)cc1 -65.3%, COc1ccc(CNC(=O)c2ccc[nH]2)cc1Cl -1.95%, COc1cc(-c2n[nH]c(=S)n2-c2ccccc2C(F)(F)F)cc(OC)c1OC 0.91%, CCn1c(C)nc2cc(C(=O)N/N=C/c3ccc(N4CCOCC4)cc3)ccc21 9.18%, CCn1c(C)nc2cc(C(=O)N/N=C/c3ccc(O)c(O)c3O)ccc21 -97%, CCn1c(C)nc2cc(C(=O)NN=Cc3ccc([N+](=O)[O-])cc3)ccc21 8.03%, CCn1c(C)nc2cc(C(=O)N/N=C/c3ccccc3)ccc21 12.6%, CCn1c(C)nc2cc(C(=O)N/N=C/c3cccc(OC)c3O)ccc21 15%, CCn1c(C)nc2cc(C(=O)N/N=C/c3ccccc3C)ccc21 4.28%
